Compound activity as filed in PubChem BioAssay.
Only some compounds are listed: those with a hit (about 6.5% of all), similar ones and a draw of the others.
HCMV inh – qHTS Assay for inhibitors of the human cytomegalovirus (HCMV); activity change, negative = inhibition, % at 57.5 µM; HFF cells, HCMV-luciferase reporter, 72 h; stronger effect = lower value; 410,000 tested, 4.5% active; in the data active = activity change below about -60%; inconclusive = no clear call, values can overlap the other calls; inactive = above about -39%
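Two compound doses tested in HFFs infected with HCMV-luciferase, MOI 1 PFU/cell, 72 h at 37C. Lysate luminescence read with OneGlo; data normalized against buffer-only and 10uM Salinomycin inhibitor controls.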
Vaccinia mCherry – qHTS for Stage-Specific Inhibitors of Vaccinia Orthopoxvirus: mCherry Reporter Primary qHTS; 310,000 tested, 0.63% active; Potency, µM (series often up to 36.5 µM), for the others: at the highest dose activity change, negative = inhibition, actives largely listed as inhibitors; Vaccinia virus mCherry reporter infection, fluorescence; calls by dose curve; tested in A549 cells; also: potency is read from the fitted curve at half-maximal effect; nearly all actives have a fitted effect of over 35% in size
FMDV antiviral – High Throughput Screening for Foot and Mouth Disease Virus Antivirals; 410,000 tested, 1.2% active; AID 1159524, 2015; Potency, µM (series often up to 57.9 µM), for inactives: top-dose activity change, negative = inhibition, actives largely listed as inhibitors; FMDV antiviral cell-based qHTS; calls by dose curve; tested in HEK293T cells; also: read-out not given here; potency is read from the fitted curve at half-maximal effect; nearly all actives have a fitted effect of over 45% in size
Vaccinia Venus – qHTS for Stage-Specific Inhibitors of Vaccinia Orthopoxvirus: Venus Reporter Primary qHTS. AID 720580, 2013. Vaccinia virus Venus reporter expression, fluorescence. 330,000 tested, 0.46% active. Potency, µM (top dose mostly 36.5 µM), without a hit: at the top dose activity change, negative = inhibition, usual class: inhibitors; calls by dose curve; tested in A549 cells; also: potency is read from the fitted curve at half-maximal effect; nearly all actives have a fitted effect of over 30% in size
LASV entry inh – qHTS for Inhibitors of binding or entry into cells for Lassa Virus | Lassa virus pseudotype entry inhibition, cell reporter | Potency, µM (doses to about 37.9 µM), inactives show top-dose activity change, negative = inhibition, most hits filed as inhibitors | 300,000 tested, 1.2% active | AID 540256, 2011; calls by dose curve; tested in HEK293 cells; also: potency is read from the fitted curve at half-maximal effect; nearly all actives have a fitted effect of over 50% in size
MARV entry inh – qHTS for inhibitors of binding or entry into cells for Marburg Virus; Marburg virus pseudotyped entry inhibition, cell reporter; Potency, µM (doses to about 37.8 µM), inactives show at the top dose activity change, negative = inhibition, most hits filed as inhibitors; 300,000 tested, 1.8% active; AID 540276, 2011; calls by dose curve; tested in HEK293 cells; also: potency is read from the fitted curve at half-maximal effect
Active calls of the source: *; i = inactive; ? = inconclusive; nt = no result given; [ ] = dose if it differs, or a comment. % is scaled to controls: 0 for no effect and ±100 for the full control effect.

SMILES	HCMV inh	Vaccinia mCherry	FMDV antiviral	Vaccinia Venus	LASV entry inh	MARV entry inh
COc1ccc(N2C(=O)c3ccc(C(=O)Nc4ccc(NC(C)=O)cc4)cc3C2=O)cc1	-7.6	i	-9.1%	-15.5%	8.0%[46.1 µM]	4.3%[46.1 µM]
Cc1oc(-c2ccc(Cl)cc2)nc1CN1CCCC(C(=O)NC2CC2)C1 (centres undefined)	17.6	nt	-9.1%	nt	nt	nt
COc1ccccc1/C=C/C=C1\Oc2c(ccc(O)c2CN2CCN(CCO)CC2)C1=O	-93.4*	-5.6%	0.3%	36.7%	16.4%	6.6%
Brc1ccc(Nc2c3c(nc4nncn24)CCC3)cc1	4.2	?	?	-23.7%	-15.7%[46.1 µM]	-8.6%[46.1 µM]
O=C(N/N=C/c1ccccc1)c1c(O)c2ccccc2[nH]c1=O	-91.6*	-24.6%	1.1%	-19.0%	?	4.7%
Cc1ccc(Cl)cc1N1CCN(C(=O)C2CCN(S(=O)(=O)Cc3ccccc3)CC2)CC1	-12.4	-10.8%	?	1.2%	-0.1%[46.1 µM]	-8.7%[46.1 µM]
c1ccc(-c2nc3ccccc3[nH]2)nc1	5.1	-9.2%	-8.7%	3.3%	?	-32.0%
COC(=O)C1CCN(Cc2ccc3c(c2)CN(C(=O)c2cc(C)on2)CCO3)CC1	nt	-17.1%	-2.0%	-8.5%	nt	nt
CCOC(=O)CSc1nc(-c2ccc(F)cc2)cc(C(F)(F)F)c1C#N	17.4	-7.5%	31.6µM*	-1.5%	-3.1%[46.1 µM]	-0.9%[46.1 µM]
CCc1cccc(NC(=O)c2cccc3c2C(=O)N(C2CCCCC2)C3)c1	-1.3	-5.3%	-11.1%	1.4%	27.0%[46.1 µM]	-1.2%[46.1 µM]
CCC(=O)Nc1ccc(NC(=O)c2ccccn2)cn1	106.8	-18.3%	13.3%	-4.0%	10µM*	?
CN(C)Cc1ccccc1-c1cncnc1NCc1cccs1	nt	3.2%	-14.9%	9.8%	nt	nt
CCN(CC)CCNC(=S)Nc1ccc2nc(N3CCN(C)CC3)cc(C)c2c1	-15.9	-15.7%	-3.8%	-27.0%	?	?
Cc1cc(C)nc(N/C(=N\S(=O)(=O)Cc2ccccc2)Nc2ccccc2Br)n1	?	?	37.0%	1.6%	4.11µM*	2.82µM*
CSc1nc(N)nc(SCC(=O)Nc2ccc(Cl)cc2)c1C#N	-21.8	?	?	?	?	?
Cc1cccc(C)c1NC(=O)C(c1ccc(C#N)cc1)n1c(=O)c(-c2ccco2)nc2ccccc21 (centres undefined)	-4.6	i	-5.9%	6.1%	nt	nt
CCOc1ccc(Nc2nc(Nc3ccc(OCC)cc3)nc(N3CCOCC3)n2)cc1	83.2	-2.9%[7.34 µM]	-19.4%	-8.6%[7.34 µM]	1.6%[46.1 µM]	?
COc1ccc(/C=C2\SC(=S)N(CCCC(=O)Nc3ccc(C(=O)O)cc3)C2=O)cc1OC	-7.6	i	-10.6%	-11.2%	3.9%	-3.6%
Cc1ccc(C(=O)N2CCCC2(C)C(=O)NCC(C)C)cc1F (centres undefined)	-34.8	i	-19.4%	-8.0%	nt	nt
O=C([C@@H]1CC1(c1ccccc1)c1ccccc1)N1CCOCC1	nt	nt	nt	nt	nt	-6.1%
C/C(=N/OCO/N=C(\C)c1ccccc1)c1ccccc1	-36.4	-7.3%	-7.1%	7.5%	?	3.55µM*
Cc1ccc(S(=O)(=O)/C=C/C#N)cc1	nt	i	-6.6%	-10.8%	2.31µM*	?
CCc1noc(C)c1C(=O)Oc1ccc(N(C)S(=O)(=O)c2ccccc2)cc1	-10.0	-20.9%	17.8µM*	-15.2%	?	?
Cc1ccc(Cc2c(C)nc3nc(SCC(=O)NCCN4CCCCCC4)nn3c2C)cc1	-9.8	nt	nt	nt	nt	nt
O=C(/C=C/Nc1ccc(Nc2ccccc2)cc1)c1cccs1	-34.0	?	25.4%	-9.0%	?	8.3%[46.1 µM]
SMILES	HCMV inh	Vaccinia mCherry	FMDV antiviral	Vaccinia Venus	LASV entry inh	MARV entry inh
CC[C@H](C)[C@@H]1NC(=O)CNC(=O)c2csc(n2)[C@H](C(C)(C)O)OC(=O)C(C)(C)[C@H](CCCC(C)(Cl)Cl)OC(=O)c2csc1n2	-78.8*	5.62µM*	-14.5%	6.31µM*	nt	nt
COc1ccc2c(c1)c(C(=O)O)c(C)n2-c1ccc(Cl)cc1	-62.9*	nt	-15.7%	nt	nt	nt
C[C@]12CC[C@@H]3c4ccc(O)c(O)c4CC[C@H]3[C@@H]1CC[C@@H]2O	-91.4*	-27.0%	-4.6%	-15.4%	nt	nt
Cc1ccc(-c2n[nH]c(=S)n2/N=C/c2c(C)nn(-c3ccccc3)c2C)cc1	7.1	-10.7%	?	-8.3%	?	?
CC(C)CC(=O)NC(=S)Nc1ccc(N2CCCC2)c(Cl)c1	-62.4*	-4.6%	35.0%	-4.7%	-16.8%	?
CS(=O)(=O)c1ccc2nc(N)sc2c1	47.5	-13.3%	12.2%	-7.2%	7.5%	12.4%
CN1CCN(C(=O)/C=C/c2c(F)cccc2Cl)CC1	-35.8	nt	-1.3%	nt	nt	nt
COCc1cc(CN2CCCC2)c(O)c2ncccc12	-95.2*	14.1µM*	nt	?	?	25.9µM*
Cc1ccc(NC(=O)c2ccc3c(c2)C(=O)N(CC2CCCO2)C3=O)cc1C (centres undefined)	-0.8	-8.1%	-12.4%	-0.7%	16.2%[46.1 µM]	-2.0%[46.1 µM]
O=C(NC1CCCC1)C1CCN(C(=O)NCc2ccccc2)CC1	-62.5*	nt	-22.2%	nt	nt	nt
O=C(Nc1ccccc1C(=O)Nc1nnc(C(F)(F)F)s1)c1ccccc1Cl	-102.7*	?	?	-47.1%	?	?
COc1ccccc1-c1sc2cc3c(cc2c1-c1ccc(OCCN2CCCCC2)cc1)OCO3	-32.7	28.2µM*	?	11.2µM*	nt	nt
CCN(CC)c1ccc(NC(=O)c2cnc3ccccn3c2=O)c(C)c1	-72.9*	-16.2%	-3.8%	-16.5%	-14.2%[14.3 µM]	-25.8%
COc1ccc(COCC(O)CN2CCC(CN3C(=O)c4cccc5cccc(c45)C3=O)CC2)cc1OC (centres undefined)	0.2	-27.6%	?	?	?	9.2µM*
CNC(=O)Oc1cccc(-c2cn3cc(Cl)ccc3n2)c1	?	-20.6%	-90.4%	-16.2%	?	2.82µM*
